Assays:
Assay in all cases: log2 ratio of Biotin-Ahx-Ub-VS probe labelling (fragment/DMSO); higher = less target engagement (more negative = stronger competition), active = hit call of the paper (q ≤ 0.05, log2 ratio ≤ -1)
Conditions in all cases: compound concentration: 200 uM; treatment time: 3 h
USP42 = target: T1, USP42 (UniProt Q9H9J4)
T1 sequence (whole entry): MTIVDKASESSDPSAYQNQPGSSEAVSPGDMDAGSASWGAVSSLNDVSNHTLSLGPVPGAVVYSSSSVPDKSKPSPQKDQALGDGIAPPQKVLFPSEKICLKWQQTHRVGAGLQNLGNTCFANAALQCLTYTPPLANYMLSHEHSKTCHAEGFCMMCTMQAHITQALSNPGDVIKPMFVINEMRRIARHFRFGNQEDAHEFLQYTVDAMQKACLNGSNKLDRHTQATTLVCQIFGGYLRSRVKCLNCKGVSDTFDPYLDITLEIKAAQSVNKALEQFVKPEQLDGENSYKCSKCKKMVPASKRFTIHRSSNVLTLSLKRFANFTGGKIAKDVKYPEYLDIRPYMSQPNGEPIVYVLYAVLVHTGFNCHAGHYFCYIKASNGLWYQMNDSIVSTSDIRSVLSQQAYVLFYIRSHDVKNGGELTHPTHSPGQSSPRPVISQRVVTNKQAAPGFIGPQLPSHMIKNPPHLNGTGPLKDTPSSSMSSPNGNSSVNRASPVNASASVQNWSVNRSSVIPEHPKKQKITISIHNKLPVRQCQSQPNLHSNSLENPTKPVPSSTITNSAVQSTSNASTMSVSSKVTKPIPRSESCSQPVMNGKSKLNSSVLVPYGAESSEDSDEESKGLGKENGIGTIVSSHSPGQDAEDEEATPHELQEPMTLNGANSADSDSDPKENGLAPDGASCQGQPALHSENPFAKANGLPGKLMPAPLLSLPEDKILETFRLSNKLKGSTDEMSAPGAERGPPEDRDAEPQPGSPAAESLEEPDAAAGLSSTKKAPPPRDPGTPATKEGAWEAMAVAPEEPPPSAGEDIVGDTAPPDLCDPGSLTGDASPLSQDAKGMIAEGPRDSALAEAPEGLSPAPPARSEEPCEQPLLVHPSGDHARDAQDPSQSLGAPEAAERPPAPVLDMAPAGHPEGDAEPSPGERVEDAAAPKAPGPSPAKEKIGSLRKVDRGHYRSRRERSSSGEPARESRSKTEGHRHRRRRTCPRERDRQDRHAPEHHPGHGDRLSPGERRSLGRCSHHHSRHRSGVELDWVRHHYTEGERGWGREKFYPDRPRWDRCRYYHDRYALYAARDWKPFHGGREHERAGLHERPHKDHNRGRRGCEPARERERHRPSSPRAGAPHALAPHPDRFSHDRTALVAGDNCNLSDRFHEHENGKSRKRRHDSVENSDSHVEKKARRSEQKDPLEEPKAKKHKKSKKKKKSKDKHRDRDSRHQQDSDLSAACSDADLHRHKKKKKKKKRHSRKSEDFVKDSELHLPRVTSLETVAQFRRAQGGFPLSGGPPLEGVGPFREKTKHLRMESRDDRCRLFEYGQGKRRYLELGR
Procedure, shortened: (§1)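 HEK293T lysate (495 µg per sample, in Tris/CHAPS/IGEPAL buffer with protease inhibitors) was treated in triplicate with fragment at 200 µM or with DMSO for 3 h. It was then treated with Biotin-Ahx-Ub-VS (0.5 µM final) for 1 h. Labelled DUBs were NeutrAvidin-enriched, digested with LysC and trypsin, and run by diaPASEF LC-MS/MS. Spectronaut label-free quantities were global-median-normalised. Values are average log2 ratios fragment/DMSO by unpaired t-test, using proteins with ≥2 unique peptides.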

USP46 = USP46 (UniProt P62068)
Sequence of USP46 (P62068 whole entry): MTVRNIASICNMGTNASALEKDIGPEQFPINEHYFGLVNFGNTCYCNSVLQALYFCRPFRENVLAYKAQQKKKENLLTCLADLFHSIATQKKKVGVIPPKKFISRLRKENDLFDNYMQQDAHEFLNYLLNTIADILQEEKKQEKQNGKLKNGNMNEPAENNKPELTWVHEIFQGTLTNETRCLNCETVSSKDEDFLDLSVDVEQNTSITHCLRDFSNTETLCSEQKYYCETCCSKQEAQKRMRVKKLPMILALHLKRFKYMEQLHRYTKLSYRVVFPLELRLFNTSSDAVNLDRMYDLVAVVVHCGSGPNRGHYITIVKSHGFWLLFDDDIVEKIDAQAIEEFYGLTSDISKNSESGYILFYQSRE
Procedure, shortened: as §1

USP47 = target: T2, USP47 (UniProt Q96K76)
T2 sequence (whole entry): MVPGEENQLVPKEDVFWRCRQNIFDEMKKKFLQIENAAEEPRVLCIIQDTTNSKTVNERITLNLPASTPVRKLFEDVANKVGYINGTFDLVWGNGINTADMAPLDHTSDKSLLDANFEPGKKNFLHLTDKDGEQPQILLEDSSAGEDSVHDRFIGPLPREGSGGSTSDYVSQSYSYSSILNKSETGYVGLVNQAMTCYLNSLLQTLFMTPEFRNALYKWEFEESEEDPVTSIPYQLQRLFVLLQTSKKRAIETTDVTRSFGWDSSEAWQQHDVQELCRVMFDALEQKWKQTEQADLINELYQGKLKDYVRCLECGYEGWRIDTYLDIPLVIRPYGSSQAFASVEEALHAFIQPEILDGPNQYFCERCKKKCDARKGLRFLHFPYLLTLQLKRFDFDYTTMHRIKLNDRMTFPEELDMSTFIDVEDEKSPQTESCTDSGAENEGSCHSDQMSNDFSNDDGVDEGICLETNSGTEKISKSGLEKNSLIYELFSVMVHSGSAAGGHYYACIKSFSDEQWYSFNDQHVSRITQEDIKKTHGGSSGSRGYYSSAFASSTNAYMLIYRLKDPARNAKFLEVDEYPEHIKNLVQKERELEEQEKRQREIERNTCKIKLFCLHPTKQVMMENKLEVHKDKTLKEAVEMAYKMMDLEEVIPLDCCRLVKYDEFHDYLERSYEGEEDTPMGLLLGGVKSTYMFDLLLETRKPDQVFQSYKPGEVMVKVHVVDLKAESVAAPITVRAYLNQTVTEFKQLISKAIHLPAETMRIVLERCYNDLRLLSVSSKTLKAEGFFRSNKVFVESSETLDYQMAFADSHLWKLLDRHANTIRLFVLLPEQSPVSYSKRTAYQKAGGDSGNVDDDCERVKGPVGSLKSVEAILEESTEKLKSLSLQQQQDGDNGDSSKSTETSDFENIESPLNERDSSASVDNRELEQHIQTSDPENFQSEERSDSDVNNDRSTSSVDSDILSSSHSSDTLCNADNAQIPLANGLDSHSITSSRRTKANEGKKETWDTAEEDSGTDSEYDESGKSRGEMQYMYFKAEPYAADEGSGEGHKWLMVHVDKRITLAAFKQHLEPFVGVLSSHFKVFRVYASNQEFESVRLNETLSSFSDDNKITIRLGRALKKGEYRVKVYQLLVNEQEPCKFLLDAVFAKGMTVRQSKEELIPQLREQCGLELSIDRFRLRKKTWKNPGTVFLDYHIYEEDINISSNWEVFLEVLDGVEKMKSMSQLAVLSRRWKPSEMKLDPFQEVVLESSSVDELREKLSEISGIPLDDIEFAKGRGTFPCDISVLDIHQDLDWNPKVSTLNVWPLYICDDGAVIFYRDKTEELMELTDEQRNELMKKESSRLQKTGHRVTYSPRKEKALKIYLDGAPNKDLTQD
Procedure, shortened: as §1

USP48 = target: T3, USP48 (UniProt Q86UV5)
T3 sequence (whole entry): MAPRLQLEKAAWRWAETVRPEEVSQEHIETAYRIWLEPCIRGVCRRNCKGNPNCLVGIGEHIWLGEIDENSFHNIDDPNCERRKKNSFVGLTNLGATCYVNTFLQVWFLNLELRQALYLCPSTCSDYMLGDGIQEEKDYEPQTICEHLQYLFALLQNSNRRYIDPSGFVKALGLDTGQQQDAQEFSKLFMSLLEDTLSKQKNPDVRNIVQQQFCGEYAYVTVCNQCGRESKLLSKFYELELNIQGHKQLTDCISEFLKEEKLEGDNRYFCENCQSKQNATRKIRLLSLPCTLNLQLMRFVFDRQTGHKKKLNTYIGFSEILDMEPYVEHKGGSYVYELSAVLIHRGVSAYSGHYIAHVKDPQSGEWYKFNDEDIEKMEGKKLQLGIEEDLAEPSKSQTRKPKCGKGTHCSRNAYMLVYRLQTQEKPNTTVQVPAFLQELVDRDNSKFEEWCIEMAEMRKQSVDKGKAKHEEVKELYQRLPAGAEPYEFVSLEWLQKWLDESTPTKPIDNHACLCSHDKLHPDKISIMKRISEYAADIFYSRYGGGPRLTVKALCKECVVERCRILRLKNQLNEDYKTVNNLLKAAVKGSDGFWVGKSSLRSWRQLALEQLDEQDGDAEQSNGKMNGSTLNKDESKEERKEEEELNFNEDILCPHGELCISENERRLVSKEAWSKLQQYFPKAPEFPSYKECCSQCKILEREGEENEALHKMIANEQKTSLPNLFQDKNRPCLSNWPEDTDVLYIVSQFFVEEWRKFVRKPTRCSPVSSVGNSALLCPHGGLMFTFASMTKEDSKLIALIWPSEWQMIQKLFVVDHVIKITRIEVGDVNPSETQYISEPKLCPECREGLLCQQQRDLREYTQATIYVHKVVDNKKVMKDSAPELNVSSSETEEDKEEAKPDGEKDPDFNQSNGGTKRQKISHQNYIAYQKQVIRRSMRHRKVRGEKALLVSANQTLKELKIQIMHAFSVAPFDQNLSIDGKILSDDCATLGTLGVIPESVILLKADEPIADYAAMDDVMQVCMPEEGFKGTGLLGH
Procedure, shortened: as §1

USP5 = target: T4, USP5 (UniProt P45974)
T4 sequence (whole entry): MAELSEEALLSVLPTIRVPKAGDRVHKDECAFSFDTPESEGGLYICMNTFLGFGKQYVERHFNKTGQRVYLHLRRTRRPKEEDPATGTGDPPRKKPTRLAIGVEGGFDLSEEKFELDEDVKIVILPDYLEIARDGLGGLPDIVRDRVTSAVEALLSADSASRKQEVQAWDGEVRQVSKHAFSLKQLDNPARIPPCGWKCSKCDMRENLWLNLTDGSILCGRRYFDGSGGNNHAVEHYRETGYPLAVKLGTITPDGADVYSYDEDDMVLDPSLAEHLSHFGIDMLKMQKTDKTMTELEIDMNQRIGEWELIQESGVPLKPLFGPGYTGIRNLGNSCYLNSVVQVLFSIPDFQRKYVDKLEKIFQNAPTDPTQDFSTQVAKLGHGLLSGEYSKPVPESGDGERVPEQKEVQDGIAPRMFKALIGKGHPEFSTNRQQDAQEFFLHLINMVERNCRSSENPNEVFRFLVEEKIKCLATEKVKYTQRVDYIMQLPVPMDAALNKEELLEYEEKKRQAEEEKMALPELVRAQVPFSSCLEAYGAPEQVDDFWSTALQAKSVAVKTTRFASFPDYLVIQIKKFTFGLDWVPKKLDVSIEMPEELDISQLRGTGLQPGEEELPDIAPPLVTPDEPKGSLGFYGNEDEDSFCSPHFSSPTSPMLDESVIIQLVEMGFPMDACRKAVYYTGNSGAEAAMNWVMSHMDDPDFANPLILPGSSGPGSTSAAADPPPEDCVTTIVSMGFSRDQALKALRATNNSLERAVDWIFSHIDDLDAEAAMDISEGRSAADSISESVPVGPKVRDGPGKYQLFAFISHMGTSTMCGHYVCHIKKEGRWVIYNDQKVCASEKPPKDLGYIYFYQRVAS
Procedure, shortened: as §1

USP54 = USP54 (UniProt Q70EL1)
Sequence of USP54 (Q70EL1 whole entry): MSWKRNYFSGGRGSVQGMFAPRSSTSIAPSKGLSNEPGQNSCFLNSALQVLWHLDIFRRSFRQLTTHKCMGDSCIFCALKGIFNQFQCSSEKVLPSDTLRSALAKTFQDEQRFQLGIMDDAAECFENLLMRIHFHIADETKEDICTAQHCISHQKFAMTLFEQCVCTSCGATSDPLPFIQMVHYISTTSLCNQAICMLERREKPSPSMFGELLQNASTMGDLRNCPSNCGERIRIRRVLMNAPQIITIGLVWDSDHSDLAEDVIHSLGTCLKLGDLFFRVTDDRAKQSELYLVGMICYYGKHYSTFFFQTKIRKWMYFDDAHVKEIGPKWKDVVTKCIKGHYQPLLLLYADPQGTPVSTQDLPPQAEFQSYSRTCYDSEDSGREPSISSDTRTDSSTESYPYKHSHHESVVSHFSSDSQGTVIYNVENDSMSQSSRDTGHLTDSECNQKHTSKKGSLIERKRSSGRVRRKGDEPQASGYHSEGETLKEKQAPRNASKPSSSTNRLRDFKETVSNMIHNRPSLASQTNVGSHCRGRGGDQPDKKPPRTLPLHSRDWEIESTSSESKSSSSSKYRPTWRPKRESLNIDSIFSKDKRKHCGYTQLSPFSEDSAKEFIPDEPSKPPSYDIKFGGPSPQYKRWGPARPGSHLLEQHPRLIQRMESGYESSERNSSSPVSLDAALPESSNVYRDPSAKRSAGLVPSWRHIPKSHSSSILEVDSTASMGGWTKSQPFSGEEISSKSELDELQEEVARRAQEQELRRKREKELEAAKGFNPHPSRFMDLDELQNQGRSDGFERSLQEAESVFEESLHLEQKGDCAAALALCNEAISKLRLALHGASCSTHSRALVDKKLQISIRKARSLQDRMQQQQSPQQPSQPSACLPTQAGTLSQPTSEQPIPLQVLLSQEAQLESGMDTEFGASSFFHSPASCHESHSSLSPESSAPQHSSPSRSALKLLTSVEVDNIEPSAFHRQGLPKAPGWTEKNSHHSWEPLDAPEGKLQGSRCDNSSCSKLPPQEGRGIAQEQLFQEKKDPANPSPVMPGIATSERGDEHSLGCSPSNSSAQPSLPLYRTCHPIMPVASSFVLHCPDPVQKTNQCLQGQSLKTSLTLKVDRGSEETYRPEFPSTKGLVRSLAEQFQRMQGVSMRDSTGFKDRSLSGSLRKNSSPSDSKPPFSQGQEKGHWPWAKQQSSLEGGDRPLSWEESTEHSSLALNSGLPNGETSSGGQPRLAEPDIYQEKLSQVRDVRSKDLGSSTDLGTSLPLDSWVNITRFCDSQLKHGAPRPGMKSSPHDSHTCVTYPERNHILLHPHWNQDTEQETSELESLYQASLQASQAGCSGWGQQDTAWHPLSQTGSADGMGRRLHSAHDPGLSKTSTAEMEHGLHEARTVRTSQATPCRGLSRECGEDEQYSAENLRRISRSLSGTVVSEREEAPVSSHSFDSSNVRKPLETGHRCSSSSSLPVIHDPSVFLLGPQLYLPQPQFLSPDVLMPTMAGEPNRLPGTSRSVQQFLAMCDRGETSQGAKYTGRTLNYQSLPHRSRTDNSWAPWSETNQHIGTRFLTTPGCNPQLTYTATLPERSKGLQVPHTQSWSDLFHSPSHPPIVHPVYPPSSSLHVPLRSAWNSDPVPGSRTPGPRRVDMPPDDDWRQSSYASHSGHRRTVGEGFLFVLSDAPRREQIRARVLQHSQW
Procedure, shortened: as §1

USP7 = USP7 (UniProt Q93009)
Sequence of USP7 (Q93009 whole entry, looked up): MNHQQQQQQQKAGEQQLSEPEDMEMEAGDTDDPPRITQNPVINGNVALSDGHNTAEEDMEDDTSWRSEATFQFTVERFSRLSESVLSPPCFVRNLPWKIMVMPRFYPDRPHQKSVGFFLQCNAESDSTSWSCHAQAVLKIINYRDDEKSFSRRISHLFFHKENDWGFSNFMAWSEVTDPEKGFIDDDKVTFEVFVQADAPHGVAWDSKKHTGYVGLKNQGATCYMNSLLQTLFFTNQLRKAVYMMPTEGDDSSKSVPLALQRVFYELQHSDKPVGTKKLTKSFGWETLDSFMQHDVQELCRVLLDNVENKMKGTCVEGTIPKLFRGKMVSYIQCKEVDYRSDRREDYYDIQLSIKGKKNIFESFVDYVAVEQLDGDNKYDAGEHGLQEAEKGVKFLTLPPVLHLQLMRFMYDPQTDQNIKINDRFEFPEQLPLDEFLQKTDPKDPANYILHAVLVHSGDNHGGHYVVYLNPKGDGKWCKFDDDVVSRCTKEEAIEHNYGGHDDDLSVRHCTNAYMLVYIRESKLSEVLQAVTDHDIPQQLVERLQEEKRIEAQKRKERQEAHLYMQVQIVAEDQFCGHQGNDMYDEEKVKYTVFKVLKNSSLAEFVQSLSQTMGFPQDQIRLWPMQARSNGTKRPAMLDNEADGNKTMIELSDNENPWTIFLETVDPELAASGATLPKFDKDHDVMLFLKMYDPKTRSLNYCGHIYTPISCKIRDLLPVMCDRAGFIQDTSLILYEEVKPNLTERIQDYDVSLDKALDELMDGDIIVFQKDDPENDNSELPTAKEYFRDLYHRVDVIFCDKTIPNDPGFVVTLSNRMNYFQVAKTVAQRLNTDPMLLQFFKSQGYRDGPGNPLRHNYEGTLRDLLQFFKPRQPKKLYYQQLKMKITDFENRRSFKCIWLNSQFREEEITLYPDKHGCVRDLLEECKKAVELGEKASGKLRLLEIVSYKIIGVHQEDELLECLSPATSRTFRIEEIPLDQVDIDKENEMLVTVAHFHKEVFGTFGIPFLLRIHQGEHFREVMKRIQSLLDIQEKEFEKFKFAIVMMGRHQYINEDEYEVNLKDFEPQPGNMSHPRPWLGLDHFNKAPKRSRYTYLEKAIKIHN
Procedure, shortened: as §1

USP8 = target: T5, USP8 (UniProt P40818)
T5 sequence (whole entry): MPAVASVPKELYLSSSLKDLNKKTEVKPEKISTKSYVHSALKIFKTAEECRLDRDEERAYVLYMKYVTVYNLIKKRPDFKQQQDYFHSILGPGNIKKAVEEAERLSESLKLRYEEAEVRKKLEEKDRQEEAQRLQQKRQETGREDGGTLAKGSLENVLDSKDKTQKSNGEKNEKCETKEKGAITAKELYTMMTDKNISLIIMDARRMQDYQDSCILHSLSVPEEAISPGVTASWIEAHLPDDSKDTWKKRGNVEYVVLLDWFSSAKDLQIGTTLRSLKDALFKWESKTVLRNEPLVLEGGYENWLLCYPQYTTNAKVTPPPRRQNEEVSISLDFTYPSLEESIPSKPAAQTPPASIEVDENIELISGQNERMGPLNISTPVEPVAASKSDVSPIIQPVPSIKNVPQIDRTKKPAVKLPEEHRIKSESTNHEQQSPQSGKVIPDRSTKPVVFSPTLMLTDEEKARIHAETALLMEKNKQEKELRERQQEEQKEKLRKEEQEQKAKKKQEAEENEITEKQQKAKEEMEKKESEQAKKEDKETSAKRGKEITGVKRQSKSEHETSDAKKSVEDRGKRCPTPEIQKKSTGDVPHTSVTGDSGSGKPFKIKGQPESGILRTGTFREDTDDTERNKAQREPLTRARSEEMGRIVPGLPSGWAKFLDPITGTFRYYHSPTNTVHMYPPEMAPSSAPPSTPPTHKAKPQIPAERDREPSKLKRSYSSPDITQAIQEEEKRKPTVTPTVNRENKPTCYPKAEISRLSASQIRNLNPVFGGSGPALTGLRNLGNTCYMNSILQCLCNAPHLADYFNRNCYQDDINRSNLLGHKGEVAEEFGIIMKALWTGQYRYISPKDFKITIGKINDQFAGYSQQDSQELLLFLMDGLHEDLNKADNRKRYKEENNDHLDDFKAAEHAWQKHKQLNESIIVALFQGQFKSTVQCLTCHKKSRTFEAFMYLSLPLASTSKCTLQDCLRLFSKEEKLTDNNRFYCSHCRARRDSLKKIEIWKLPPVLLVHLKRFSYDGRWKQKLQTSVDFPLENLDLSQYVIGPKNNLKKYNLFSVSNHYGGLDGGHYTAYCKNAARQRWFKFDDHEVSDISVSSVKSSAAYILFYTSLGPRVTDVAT
Procedure, shortened: as §1

Measured: log2 ratio of Biotin-Ahx-Ub-VS probe labelling

CNC(=O)Cn1cc(NC(=O)CCl)cn1
inactive: USP42 -0.595 | USP46 0.000623 | USP47 0.0561 | USP48 0.0267 | USP5 -0.241 | USP54 0.48 | USP7 -0.438 | USP8 -0.282
